This passage reports cell viability results from the supplement of paper PMC11150407.

The campaign covered roughly 2,100 compounds. About 180 (8.6%) showed an effect of 50% or more. This excerpt belongs to a sample that is enriched for strong results.

The test system of the assay is MOLM1 and UCSD/AML1 (averaged). Nature of the assay: cell viability relative to DMSO control (POC); higher = less growth inhibition. The note with it: 1 µM; 72 h. As for the experimental part:
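Primary viability screen in the 3q26 EVI1-high AML cell lines MOLM1 and UCSD/AML1 (1.5e3 cells/well, 384-well), compounds at 1 uM for 72 h. ATP CellTiter-Glo read-out given as percent of viable cells over DMSO control (POC), averaged over duplicates. DMSO was the negative control and 5 uM etoposide the positive control. This mapping covers the MicroSource Spectrum and Selleck anticancer libraries (drug names).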
Regarding `CCSCC[C@H](N)C(=O)O`, the cell viability (commonly a read-out of living cells in per cent, often relative to untreated cells) worked out at 99.2%.
Turning to `O=C(O)COc1cc(Cl)c(Cl)cc1Cl`, the cell viability stood at 98.7%.
Next, `CC(C)c1ccc2c(c1O)CC[C@H]1C3=C(CC[C@]21C)C(=O)OC3`: 89.3%.
As for `O=c1[nH]c2ccccc2n1C1CCN(CCCC(c2ccc(F)cc2)c2ccc(F)cc2)CC1`, the cell viability turned out to be 94.7%.
With `COC(=O)C1=CCCN(C)C1`, the cell viability turned out to be 98.5%.
With `C/C=C/c1ccc2c(c1)OCO2`, the cell viability turned out to be 108%.
The value for `CC[C@@H](C(=O)[C@@H](C)[C@@H](O)[C@H](C)[C@@H]1O[C@@H]([C@@H](CC)C(=O)O)CC[C@@H]1C)[C@H]1O[C@]2(C=C[C@@H](O)[C@]3(CC[C@@](C)([C@H]4CC[C@](O)(CC)[C@H](C)O4)O3)O2)[C@H](C)C[C@@H]1C` [Salinomycin (Procoxacin)] was 68.4%; that for `CC[C@@H](C(=O)[C@@H](C)[C@@H](O)[C@H](C)[C@@H]1O[C@@H]([C@@H](CC)C(=O)O)CC[C@@H]1C)[C@H]1O[C@]2(C=C[C@@H](O)[C@]3(CC[C@@](C)([C@H]4CC[C@](O)(CC)[C@H](C)O4)O3)O2)[C@H](C)C[C@@H]1C` was 20.9%.
On to `COc1cc2c(cc1O)C[C@H]1c3c(cc(O)c(OC)c3-2)CCN1C`, for which the cell viability turned out to be 99%.
As for `C[CH2][Hg][S]c1ccccc1C(=O)[O-].[Na+]`, the cell viability was 99.6%.
As to `CNC(=O)Oc1ccc2c(c1)[C@]1(C)CCN(C)[C@@H]1N2C`, the cell viability is 106%.
Regarding `CCCCCCCCCCCCCCCC[n+]1ccccc1`, the cell viability came out at 62.3%.
Turning to `CC(=O)O[C@@H]1[C@H]2CC[C@H]3[C@@](C)(O)[C@@H]4C[C@H](O)C(C)(C)[C@@]4(O)[C@H](O)C[C@@]13C[C@@]2(C)O`, the cell viability turned out to be 100%.
The value for `C[C@H]1CC[C@]2(NC1)O[C@H]1C[C@H]3[C@@H]4CC[C@H]5C[C@@H](O)CC[C@]5(C)[C@H]4CC[C@]3(C)[C@H]1[C@@H]2C` was 93.3%.
Next, `CC(=O)O[C@H]1C[C@@H]2CC[C@@H]3[C@H](CC[C@@]4(C)[C@H]3C[C@H]([N+]3(C)CCCCC3)[C@@H]4OC(C)=O)[C@@]2(C)C[C@@H]1[N+]1(C)CCCCC1`: 88.6%; `C[C@H]1O[C@@H](O[C@H]2[C@@H](O)C[C@H](O[C@H]3[C@@H](O)C[C@H](O[C@H]4CC[C@@]5(C)[C@H](CC[C@@H]6[C@@H]5CC[C@]5(C)[C@@H](C7=CC(=O)OC7)[C@@H](O)C[C@]65O)C4)O[C@@H]3C)O[C@@H]2C)C[C@H](O)[C@@H]1O`: 3.82%; `CC(=O)OC1CCC23C(=O)OC45CCC(C6=CC(=O)OC6)C4(C)CCC2C5CCC3(O)C1` (stereo not drawn): 5.23%.
As to `CC(=O)O[C@H]1C[C@H](O[C@H]2[C@@H](O)C[C@H](O[C@H]3[C@@H](O)C[C@H](O[C@H]4CC[C@@]5(C)[C@H](CC[C@@H]6[C@@H]5C[C@@H](O)[C@]5(C)[C@@H](C7=CC(=O)OC7)CC[C@]65O)C4)O[C@@H]3C)O[C@@H]2C)O[C@H](C)[C@H]1O[C@@H]1O[C@H](CO)[C@@H](O)[C@H](O)[C@H]1O`, the cell viability amounted to 3.89%.
The value for `CN1CCc2cc3c(cc2C1O)OCO3` (stereo not drawn) was 102%; that for `C[C@@]12C(=O)OC(=O)[C@]1(C)[C@H]1CC[C@@H]2O1` was 101%; that for `CNC1CC(N)C(O)C(OC2OC(CO)C(O)C3OC4(OC(C(N)CO)C(O)C(O)C4O)OC23)C1O` (stereo not drawn) was 103%.
Consider `c1ccc(/N=N/c2ccccc2)cc1`, for which the cell viability turned out to be 96.4%.
On to `O=C1C=CC(=O)c2ccccc21`, for which the cell viability was 89.5%.
For the compound `C[C@]12CCC(=O)C=C1C=C[C@@H]1[C@@H]2CC[C@@]2(C)[C@H]1CC[C@@]2(O)CCC(=O)O`, the cell viability was 111%.
For the compound `O=C(NC(=O)c1c(F)cccc1F)Nc1ccc(Cl)cc1`, the cell viability was determined as 118%.
The value for `CN(C)C(=S)SSC(=S)N(C)C` was 1.29%; that for `CC(=O)CC1CCCCN1` (stereo not drawn) was 102%; that for `C=CCC1(C(C)CCC)C(=O)NC(=S)NC1=O` (stereo not drawn) was 89.9%.
With `C[C@@H]1C[C@@H]([C@H](O)CC2CC(=O)NC(=O)C2)C(=O)[C@@H](C)C1`, the cell viability was 18.4%.
In the case of `C/C=C(/C)C(=O)O[C@H]1CC[C@@]2(C)[C@@H]3CC[C@H]4[C@]5(O)C[C@H](O)[C@@]6(O)[C@@H](CN7C[C@@H](C)CC[C@H]7[C@@]6(C)O)[C@]5(O)C[C@@]42O[C@]13O`, the cell viability came to 94.9%.
Turning to `CC(=O)O[C@H]1C[C@@H](OC(C)=O)C(C)(C)C2C[C@@H](OC(C)=O)[C@]3(C)C(CC[C@@]4(C)[C@H](c5ccoc5)C(=O)[C@H]5O[C@]543)[C@]21C` (stereo partly drawn), the cell viability was determined as 85.4%.
Turning to `CN1C2CCC1CC(O)C2` (stereo not drawn), the cell viability was determined as 109%.
Turning to `C=C(C)c1cc2cc(C(C)=O)c(O)cc2o1`, the cell viability stood at 104%.
With `O=[N+]([O-])O[C@@H]1CO[C@H]2[C@@H]1OC[C@@H]2O`, the cell viability came to 98.1%.
Take `CN1C[C@H](C(=O)N[C@]2(C)O[C@@]3(O)[C@@H]4CCCN4C(=O)[C@H](Cc4ccccc4)N3C2=O)C=C2c3cccc4[nH]cc(c34)C[C@H]21`: the cell viability worked out at 48.2%.
As for `C[C@H]1C(=O)O[C@@H]2CCN3CC=C(COC(=O)[C@](C)(O)[C@]1(C)O)[C@H]23`, the cell viability was 103%.
Take `O=C1NC(=O)C(=O)C(=O)N1`: the cell viability was 100%.
`COc1cc([C@@H]2c3cc4c(cc3[C@H](O)[C@H]3COC(=O)[C@H]23)OCO4)cc(OC)c1OC`: the cell viability was found to be 6.17%.
As to `CC1(C)C2C[C@@H](O)[C@]3(C)C(CC[C@@]4(C)[C@H](c5ccoc5)OC(=O)[C@H]5O[C@]543)[C@@]2(C)[C@@H](O)C[C@H]1O` (stereo partly drawn), the cell viability is 106%.
Take `COc1cc2c(c(OC)c1OC)-c1ccc(OC)c(=O)cc1[C@@H](NC(C)=O)CC2`: the cell viability amounted to 6.75%.
Regarding `c1cncc([C@@H]2CCCCN2)c1`, the cell viability is 107%.
As for `C[C@@H]1CC[C@]2(NC1)O[C@H]1C[C@H]3[C@@H]4CC=C5C[C@@H](O)CC[C@]5(C)[C@H]4CC[C@]3(C)[C@H]1[C@@H]2C`, the cell viability turned out to be 94.1%.
For `CC(C)=CCCC1(C)C=Cc2c(O)c3c(c(CC=C(C)C)c2O1)OC12C(=CC4CC1C(C)(C)OC2(C/C=C(/C)C(=O)O)C4O)C3=O` (stereo not drawn), the cell viability is 99.7%.
Next, `CC[C@H]1[C@@H]2C[C@H]3[C@@H]4N(C)c5ccccc5[C@]45C[C@@H]([C@@H]2[C@H]5O)N3[C@@H]1O`: 109%.
Consider `CC(C)(N)Cc1ccccc1`, for which the cell viability amounted to 110%.
Next, `CC(O)(CS(=O)(=O)c1ccc(F)cc1)C(=O)Nc1ccc(C#N)c(C(F)(F)F)c1` (stereo not drawn) [Bicalutamide (Casodex)]: 101%.
As for `C[C@]12CC[C@H](O)C[C@H]1CC[C@@H]1[C@@H]2C[C@@H](O)[C@]2(C)[C@@H](C3=CC(=O)OC3)CC[C@]12O`, the cell viability worked out at 18.7%.
Turning to `O=C1CN=C(c2ccccc2Cl)c2cc([N+](=O)[O-])ccc2N1`, the cell viability is 87%.
Regarding `CC1(C)C2CC(=O)[C@]3(C)C(CC[C@@]4(C)[C@H](c5ccoc5)OC(=O)[C@H]5O[C@]543)[C@@]2(C)C(=O)C[C@H]1O` (stereo partly drawn), the cell viability was found to be 87.6%.
The value for `CC(C)C[C@H](CN)CC(=O)O` was 67.7%; that for `CC1=C2C(=CO[C@H](C)[C@H]2C)C(O)=C(C(=O)O)C1=O` was 104%.
The value for `C[C@@H]1O[C@@H](O[C@H]2CC[C@]3(C=O)[C@H]4CC[C@]5(C)[C@@H](C6=CC(=O)OC6)CC[C@]5(O)[C@@H]4CC[C@]3(O)C2)[C@H](O)[C@H](O)[C@H]1O` was 1.83%; that for `C/C=C(\C)C(=O)O[C@H]1C[C@@H](OC(C)=O)[C@@]2(C(=O)OC)CO[C@H]3[C@@H](O)[C@@](C)([C@]45O[C@@]4(C)[C@H]4C[C@@H]5O[C@@H]5OC=C[C@@]54O)[C@H]4[C@]1(CO[C@]4(O)C(=O)OC)[C@@H]32` was 97.3%; that for `C[C@@H]1C(=O)O[C@H]2[C@H]1CC[C@@]1(C)C=CC(=O)[C@@]3(C)O[C@@]213` [EPOXY (4,5alpha)-4,5-DIHYDROSANTONIN] was 95.7%.
Next, `COc1cc2c(cc1OC)[C@@H]1C(=O)c3ccc(OC)c(CC=C(C)C)c3O[C@@H]1CO2`: 103%.
Take `CSc1nc(NC(C)C)nc(NC(C)C)n1`: the cell viability was 102%.
With `O=C(O)Cc1cnc[nH]1`, the cell viability is 101%.
In the case of `C[C@]12CCC(=O)C[C@@H]1CC[C@@H]1[C@@H]2CC[C@]2(C)C(=O)CC[C@@H]12` [5alpha-ANDROSTAN-3,17-DIONE], the cell viability stood at 101%.
For `CC[C@@]1(O)C[C@H](O)c2c(cc3c(c2O)C(=O)c2c(O)ccc(O)c2C3=O)[C@H]1C(=O)OC`, the cell viability worked out at 99.6%.
As for `C[C@]12CC[C@H](O)C[C@@H]1CC[C@@H]1[C@@H]2CC[C@]2(C)C(=O)CC[C@@H]12`, the cell viability was 98.7%.
In the case of `C#CCOS(=O)OC1CCCCC1Oc1ccc(C(C)(C)C)cc1` (stereo not drawn), the cell viability came out at 89.9%.
Next, `C=C[C@H]1CN2CC[C@H]1C[C@@H]2[C@@H](O)c1ccnc2ccccc12`: 113%; `CC(C)[C@]12O[C@H]1[C@@H]1O[C@]13[C@]1(O[C@H]1C[C@H]1C4=C(CC[C@@]13C)C(=O)OC4)[C@@H]2O` [Triptolide]: 2.21%.
In the case of `CC[C@@]1(O)C(=O)OCc2c1cc1n(c2=O)Cc2cc3ccccc3nc2-1`, the cell viability came to 1.42%.
Turning to `CCC12C=CCN3CC[C@@]4(c5ccc(OC)cc5N(C)[C@H]4[C@@](O)(C(=O)OC)[C@@H]1OC(C)=O)[C@@H]32` (stereo partly drawn), the cell viability was determined as 94%.
Next, `O=C1C(Cl)=C(Cl)C(=O)C(Cl)=C1Cl`: 114%; `C=CCc1ccc(OC)cc1`: 107%; `C[C@@H]1O[C@@H](O[C@@H]2C=C3CC[C@@H]4[C@H](CC[C@]5(C)[C@@H](c6ccc(=O)oc6)CC[C@]45O)[C@@]3(C)CC2)[C@H](O)[C@H](O)[C@H]1O`: 2.01%.
